Results from PubChem BioAssay.
Inconclusive results are not listed. Calls of active or inactive are those of the source.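 Rule for the calls, unless noted: active = Her2 level under about 52% in both replicate screens, with viability over 70% of control (limit read from the data); inconclusive = Her2 under the limit in one screen only, or viability under 70%; inactive = Her2 level above the set limit.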

Tests used:
[1] = reducers of endogenous Her2 protein level, primary screen, SKBR3 breast tumor cells, AlphaScreen, ATP viability (AID 461); settings: 18-24 h, measured here: SKBR3 viability, ATP luminescence, at 10 µM;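 for Her2 level: lower value means less Her2 protein in the cells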;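 for viability: percent of carrier control wells set as 100% viability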
[2] = target: Receptor tyrosine-protein kinase erbB-2 (Homo sapiens) (UniProt P04626); test: as above; settings: 18-24 h, at 10 µM, stronger effect = lower value
Sequence of Receptor tyrosine-protein kinase erbB-2 (Homo sapiens) (P04626 whole entry, looked up): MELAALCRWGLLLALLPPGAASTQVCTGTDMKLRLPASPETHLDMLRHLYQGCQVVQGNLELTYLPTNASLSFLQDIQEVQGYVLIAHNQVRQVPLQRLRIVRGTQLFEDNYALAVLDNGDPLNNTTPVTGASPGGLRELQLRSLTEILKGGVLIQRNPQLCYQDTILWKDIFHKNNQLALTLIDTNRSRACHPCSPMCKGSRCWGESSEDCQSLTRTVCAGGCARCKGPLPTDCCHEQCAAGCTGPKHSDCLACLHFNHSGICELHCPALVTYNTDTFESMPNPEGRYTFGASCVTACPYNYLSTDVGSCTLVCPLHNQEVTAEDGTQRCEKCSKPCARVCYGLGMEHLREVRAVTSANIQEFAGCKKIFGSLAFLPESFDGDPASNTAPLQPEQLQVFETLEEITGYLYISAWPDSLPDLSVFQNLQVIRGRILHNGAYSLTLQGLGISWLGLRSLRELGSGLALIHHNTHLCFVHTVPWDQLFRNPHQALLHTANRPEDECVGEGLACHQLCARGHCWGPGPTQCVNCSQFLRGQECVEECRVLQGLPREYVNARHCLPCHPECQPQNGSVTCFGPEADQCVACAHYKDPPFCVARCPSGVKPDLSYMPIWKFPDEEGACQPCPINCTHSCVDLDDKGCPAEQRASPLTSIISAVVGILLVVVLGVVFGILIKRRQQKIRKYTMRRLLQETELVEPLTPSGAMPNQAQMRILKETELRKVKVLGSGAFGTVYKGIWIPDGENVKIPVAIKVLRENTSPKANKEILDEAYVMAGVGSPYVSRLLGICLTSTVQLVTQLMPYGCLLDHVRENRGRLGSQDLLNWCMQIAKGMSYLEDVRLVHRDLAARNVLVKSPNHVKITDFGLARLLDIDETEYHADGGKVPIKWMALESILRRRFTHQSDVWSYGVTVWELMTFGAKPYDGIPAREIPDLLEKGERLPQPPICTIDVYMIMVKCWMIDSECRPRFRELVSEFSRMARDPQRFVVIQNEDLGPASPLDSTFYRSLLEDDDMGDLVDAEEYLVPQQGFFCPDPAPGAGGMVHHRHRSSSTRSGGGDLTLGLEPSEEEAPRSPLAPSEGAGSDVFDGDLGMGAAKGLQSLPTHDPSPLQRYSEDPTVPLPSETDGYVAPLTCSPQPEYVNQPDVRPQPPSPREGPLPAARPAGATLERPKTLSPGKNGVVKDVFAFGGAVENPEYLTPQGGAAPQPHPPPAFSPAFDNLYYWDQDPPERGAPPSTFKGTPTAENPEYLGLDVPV

[3] = SK-BR-3 cell growth inhibitors, pilot screen, 24 h, human (AID 572;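 active = viability at or below 10% of carrier control in both of two separate runs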;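 note: compound exposure lasted between 18 and 24 h rather than exactly 24 h; 100% = carrier-treated control wells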); settings: SK-BR-3 viability, CellTiter-Glo luminescence, at 10 µM, stronger effect = lower value
[4] = HUVEC growth inhibition – cell-based, human, primary screen (AID 575;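 active = viability at or below 30% in both replicate assays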;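 note: 100% = median of untreated cell wells with 0.1% DMSO on each plate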); settings: HUVEC proliferation, CellTiter-Glo luminescence, 72 h; at 10 µM; stronger effect = lower value
[5] = growth inhibitors of H69AR lung tumor, primary screen, human, duplicate replicates (AID 580;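 active = viability at or under a set limit in both replicates, limit being median viability minus 3 SD, cut at about 48% in these data, passing the limit was not always enough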;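 note: 100% = mean luminescence of untreated wells and 0% = no signal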); settings: H69AR lung tumor cells viability, ATP luminescence, 72 h; at 10 µM; stronger effect = lower value
[6] = reversal of MRP1-mediated doxorubicin resistance, pilot screen, H69AR cells, doxorubicin co-treatment (AID 601;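 active = viability loss from added drug above about 55%, and viability with drug at most 40%, in both replicates, limit read from the data, passing the limit was not always enough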); settings: CellTiter-Glo, 72 h, at 10 µM; for differential viability (reversal): stronger effect = higher value
[7] = 384-well plate pilot, post-Golgi transport modulator project, inhibition of yeast transport mutant growth (AID 636; in the data active = inhibition above about 31%); settings: absorbance 615 nm, about 18 h, stronger effect = higher value
[8] = growth suppression of yeast trafficking mutant, preliminary HTS, modulators of trafficking downstream of Golgi apparatus project, 1536-format plate, OD 615 nm (AID 637; in the data active = inhibition above about 30%); settings: yeast transport mutant growth, absorbance 615 nm, 18 h; stronger effect = higher value
[9] = OD615 S. cerevisiae growth inhibition, permissive medium, pilot counter-assay, permissive growth control for S. cerevisiae lifespan shortening project (AID 705;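 active = growth inhibition above 25% in both replicates, a cutoff set 3 SD above the mean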); settings: OD615, 24 h, at 10 µM, stronger effect = higher value
[10] = Restrictive medium S. cerevisiae growth inhibition, OD615, pilot screen of yeast lifespan reduction project, restrictive growth control (AID 706;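 active = growth inhibition above a set limit, 3 SD over mean compound inhibition, in both replicates, cut at about 43% in these data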;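 note: modified DeaD lifespan yeast strain shifted to restrictive glucose medium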); settings: OD615, 48 h, at 10 µM, stronger effect = higher value
[11] = viability gain of MRP-1-high H69AR cells under doxorubicin, pilot screen, MRP-1 activator project, CellTiter-Glo, duplicate (AID 807;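 active = viability increase at or above a cutoff of the median across tested compounds plus 3 SD, cut at about 8.5% in these data, passing the limit was not always enough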;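 note: compound pretreatment 18-22 h then 72 h combined with doxorubicin; 0% = doxorubicin alone and 100% = vehicle without doxorubicin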); settings: H69AR viability with doxorubicin, CellTiter-Glo luminescence; at 10 µM; stronger effect = higher value
[12] = growth suppression of beta-catenin knockout HCT116, pilot screen, human colon tumor cells (AID 823;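 active = cell viability at or below a set limit in both duplicate runs, the limit being the all-compound median minus 4 SD, cut at about 23% in these data, passing the limit was not always enough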;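 note: 0% = wells killed by 20 µM Hyamine and 100% = untreated DMSO cell wells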); settings: CellTiter-Glo, 60 h, at 10 µM, stronger effect = lower value
[13] = growth suppression of PTEN-deleted HCT116, pilot screen, cell-based, HCT116 clonal line, CellTiter-Glo (AID 824;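 active = viability at or below 27.92% in each of two runs, the all-compound median minus 4 SD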;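 note: 0% = 20 µM Hyamine control and 100% = vehicle cell control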); settings: 60 h, at 10 µM, stronger effect = lower value
[14] = inhibitors of the yeast RAM network, pilot screen, dse1pr::URA3 reporter, 5-FOA selection (AID 869;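 active = inhibition over a set limit, the all-compound mean plus 3 SD, in both replicate runs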;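 note: 0% = DMSO wells with no growth and 100% = 10 µM 1-NA-PP1 with full growth; RAM network block rescues cells from 5-FOA so hits raise OD615 growth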); settings: S. cerevisiae dse1pr::URA3 5-FOA growth, OD615, 2 d; at 10 µM; stronger effect = higher value; strain carries analog-sensitive mutant Cbk1 kinase
[15] = H69AR cells + 2 uM doxorubicin, measured here: viability with 2 uM doxorubicin, stronger effect = lower value
[16] = H69AR cells, compound alone cytotoxicity

Structure (SMILES) | viability [1] [%] | Her2 level [2] | viability [3] | viability [4] | viability [5] | differential viability (reversal) ([6]; H69AR cells + 2 uM doxorubicin) | viability [6, 15] [%] | viability [6, 16] [%] | inhibition [7] | inhibition [8] | growth inhibition [9] | growth inhibition [10] | viability increase [11] | viability [12] | viability [13] | inhibition [14]
COc1ccc(/C=N/n2cnnc2SCc2ccc(OC)cc2)cc1 | 83.5 | 90.5% (inactive) | 83.5% (inactive) | 87.6% (inactive) | 89.9% (inactive) | -6.8% (inactive) | 96.7 | 89.9 | 0% (inactive) | 4% (inactive) | 4.08% (inactive) | 30.7% (inactive) | 3.56% (inactive) | 90.6% (inactive) | 93.9% (inactive) | 2.4% (inactive)
C/C(Cl)=C/Cn1c(SCc2ccc(Cl)cc2)nc2c1c(=O)[nH]c(=O)n2C | 102 | 110% (inactive) | 102% (inactive) | 78.8% (inactive) |  | -6.12% (inactive) | 60.4 | 54.3 | -1.33% (inactive) | -7.1% (inactive) |  |  |  |  |  | 
COc1ccc(OC)c(NC(=O)CCNS(=O)(=O)c2cccs2)c1 | 95 | 103% (inactive) | 95% (inactive) | 92.4% (inactive) | 99.8% (inactive) | 5.6% (inactive) | 94.2 | 99.8 | -3.6% (inactive) | 23.3% (inactive) | -2.31% (inactive) | 13.9% (inactive) | -2.82% (inactive) |  | 96.1% (inactive) | 2.21% (inactive)
CC(NC(=O)c1cn(C)c2ccc(S(=O)(=O)N3CCCC3)cc2c1=O)c1ccc2c(c1)OCCO2 (centres undefined) | 89 | 78.5% (inactive) | 89% (inactive) | 85.6% (inactive) | 77.8% (inactive) | 33.8% (inactive) | 44 | 77.8 | -6.22% (inactive) | 4.75% (inactive) | -9.02% (inactive) | -24.8% (inactive) | -4.7% (inactive) | 75.5% (inactive) | 76% (inactive) | 2.6% (inactive)
O=c1[nH]c(=O)n([C@H]2C[C@H](O)[C@@H](CO)O2)cc1F | 89 | 74% (inactive) | 89% (inactive) | 51.3% (inactive) |  | -40.6% (inactive) | 57 | 16.4 |  |  |  |  |  |  |  | 
CN1CCc2c(sc3c2c(=O)n(-c2ccccc2)c2nnc(SCc4ccc(F)cc4)n32)C1 | 82 | 94.5% (inactive) | 82% (inactive) | 109% (inactive) | 102% (inactive) |  |  |  | -1.95% (inactive) | 0.79% (inactive) |  |  |  |  |  | 
O=C(Oc1cc2oc(=O)c3c(c2cc1Cl)CCCC3)c1ccco1 | 82 | 87% (inactive) | 82% (inactive) | 89.6% (inactive) | 80.2% (inactive) | -13.1% (inactive) | 93.2 | 80.2 | 1.28% (inactive) | -4% (inactive) | -14.7% (inactive) | -13.7% (inactive) | -3.67% (inactive) | 108% (inactive) | 104% (inactive) | 1.97% (inactive)
O=C(c1ccc(Br)o1)N1CCN(c2ccc3nnc(-c4ccccc4)n3n2)CC1 | 113 | 78% (inactive) | 113% (inactive) | 56.6% (inactive) | 75.8% (inactive) | 38.7% (inactive) | 37.1 | 75.8 | 2.82% (inactive) | -0.67% (inactive) |  | 45.7% (active) | -1.47% (inactive) | 45% (inactive) | 38.8% (inactive) | 1.29% (inactive)
Cc1c(C(=O)NC2CCCc3ccccc32)oc2ccc(S(=O)(=O)N3CCOCC3)cc12 (centres undefined) | 94.5 | 89.5% (inactive) | 94.5% (inactive) | 84.9% (inactive) |  | 1.53% (inactive) | 50.7 | 52.2 | -2% (inactive) | 1.29% (inactive) |  |  |  |  |  | 
CC[C@H]1OC(=O)C[C@@H](O)[C@H](C)[C@@H](O[C@@H]2O[C@H](C)C[C@H](N(C)C)[C@H]2O)[C@@H](CC=O)C[C@@H](C)C(=O)C=C[C@]2(C)O[C@H]2[C@@H]1C | 162 | 19.5% (active) | 162% (inactive) | 53.5% (inactive) |  | -6.67% (inactive) | 45.8 | 39.1 |  |  |  |  |  |  |  | 
Cc1ccccc1Cn1c(=O)c2c(nc3n2CCCN3Cc2ccccc2)n(C)c1=O | 89 | 89% (inactive) | 89% (inactive) | 65.5% (inactive) | 78.5% (inactive) |  |  |  | -3.2% (inactive) | -2.26% (inactive) |  |  |  |  |  | 
Fc1ccc(C2C3=C(Nc4ncnn42)c2ccccc2OC3c2ccncc2)cc1 (centres undefined) | 85.5 | 85.5% (inactive) | 85.5% (inactive) | 86.7% (inactive) | 78.8% (inactive) |  |  |  | -2.11% (inactive) | -3.71% (inactive) |  |  |  |  |  | 
CC1CC(C)CN(c2ncnc3c2cnn3-c2ccc(Cl)cc2)C1 (centres undefined) | 91.5 | 89.5% (inactive) | 91.5% (inactive) | 88.5% (inactive) | 80.6% (inactive) | 3.71% (inactive) | 76.9 | 80.6 | 0.53% (inactive) | -1.64% (inactive) | -5.74% (inactive) | -8.12% (inactive) | 5.58% (inactive) | 88.1% (inactive) | 95.3% (inactive) | 2.44% (inactive)
Cc1ccc(Cn2nnc3c(=O)[nH]c(C4CCN(S(=O)(=O)c5ccc(F)cc5)CC4)nc32)cc1 | 90.5 | 106% (inactive) | 90.5% (inactive) | 76.4% (inactive) | 86.2% (inactive) |  |  |  | -1.73% (inactive) | -5.16% (inactive) |  |  |  |  |  | 
